Compound activity: PubChem BioAssay, Broad Institute
PD-1 reversal: activators reversing PD-1 mediated T-cell inhibition | primary human CD4 T cells, PD-L1 beads, CellTiter-Glo 96 h | activation, % (no concentration beside the values) | 29,000 tested, under 10 active | AID 2316; call rule not given here
ROS inducer: cancer cell ROS induction. AID 624156. 46,000 tested, 2% active. ROS induction (% of piperlongumine), % at 10 µM. U2OS ROS induction, H2DCF-DA fluorescence; in the data active = ROS induction above about 79%, passing the limit was not always enough
Each line names hits and unclear results; the compound was inactive in the other large screens. Only a selection was taken, and hits are over-represented in it overall.

COc1ccc(/C=C/C(=O)Nc2c3c(nc4c2CCC4)CCCC3)cc1OC	none (no result: PD-1 reversal)
CS/C(NCC1CC1)=C(/C#N)C(=O)c1ccc(Cl)cc1	ROS inducer 196
Cc1ccccc1-n1c(SCC(=O)O)nc2sc3c(c2c1=O)CC(C)(C)OC3	none (no result: PD-1 reversal)
O=C(CC1(O)C(=O)N(Cc2cccc3ccccc23)c2ccccc21)c1ccccc1[N+](=O)[O-] (centres undefined)	none (no result: ROS inducer)
Cc1ccc(-c2noc(C(C)c3ccc(CC(C)C)cc3)n2)cc1 (centres undefined)	none (no result: PD-1 reversal)
O=C(NCc1ccccc1)N1CCSc2ccccc21	none (no result: PD-1 reversal)
COc1ccc(C#Cc2ccc3c(c2)[C@]2(C(=O)N3)[C@H](c3ccccc3OCCO)N3[C@H](c4ccccc4)[C@H](c4ccccc4)OC(=O)[C@H]3[C@@H]2C(=O)N2CCc3cc(OC)c(OC)cc3C2)cc1	none (no result: PD-1 reversal)
C=CCc1ccc(OCc2ccccc2)c(OC)c1	none (no result: PD-1 reversal)
O=C(c1cnc2c(c1)COc1ccccc1-2)c1cc(Cl)ccc1O	none (no result: PD-1 reversal)
COC(=O)C(CC#Cc1ccc2c(c1)[C@]1(C(=O)N2)[C@H](C(=O)N2CCCCCCC2)[C@H]2C(=O)O[C@H](c3ccccc3)[C@H](c3ccccc3)N2[C@@H]1c1ccc(OCCO)cc1)C(=O)OC	ROS inducer 104 (no result: PD-1 reversal)
CCCCn1c(SCC(=O)NCc2ccccc2)nc2c(sc3ccccc32)c1=O	none (no result: PD-1 reversal)
COCCOC(=O)N1C(=O)[C@@]2(c3cc(C#CC4=CCCCC4)ccc31)[C@H](C(=O)NC[C@H](O)c1ccccc1)[C@H]1C(=O)O[C@H](c3ccccc3)[C@H](c3ccccc3)N1[C@@H]2c1ccccc1OCCO	none (no result: PD-1 reversal)
CCOC(=O)c1cnc2ccc(F)cc2c1NCc1ccco1	none (no result: ROS inducer)
COc1cccc(C(=O)Nc2ccc(NC(=O)C3CCCCC3C(=O)O)cc2)c1 (centres undefined)	none
Cc1ccc(S[C@]2(C(=O)NC3CC3)CC(=O)N(C3CCCCC3)[C@@H]2c2ccc(CO)cc2I)cc1	none (no result: PD-1 reversal)
CCOC(=O)c1c(NC(=O)CSc2nc3c(cc2C#N)CCCC3)sc2c1CCCC2	none
COc1ccc(OC)c(NC(=O)CSc2nc(-c3ccccc3)nc3c2COC(C)(C)C3)c1	ROS inducer 77
Cc1ccc(NC(=O)CC(c2ccccc2)c2ccccc2)cc1C	none
CC(C)(C)OC(=O)NC1(/C=N/NC(=O)c2ccc(C(=O)NO)cc2)CCCC1	none (no result: PD-1 reversal)
CN(C)CCCNC(=O)[C@@]1(c2ccc([N+](=O)[O-])cc2)CC(=O)N(C2CCCCC2)[C@@H]1c1ccc(CO)cc1I	none (no result: PD-1 reversal)
C[C@@H]1CN([C@H](C)CO)C(=O)Cc2cc(NC(=O)Cc3cn(C)c4ccccc34)ccc2O[C@@H]1CN(C)Cc1ccc(Oc2ccccc2)cc1	ROS inducer 131
C[C@H]1CN([C@@H](C)CO)C(=O)Cc2cc(N(C)C)ccc2O[C@@H]1CN(C)Cc1ccc(Oc2ccccc2)cc1	ROS inducer 135
O=C(CCC(=O)Nc1cccc2ccccc12)Nc1cccc2ccccc12	none (no result: PD-1 reversal)
COC(=O)C1c2c(oc3cc(CO)cc(O)c3c2=O)C=CC1O (centres undefined)	ROS inducer 137
COc1ccc(OC)c(CN=c2c([N+](=O)[O-])nn(-c3ccc(Cl)cc3)n2O)c1	none
C[C@H]1CN([C@@H](C)CO)C(=O)Cc2cc(NC(=O)C3CCCCC3)ccc2O[C@H]1CN(C)CC1CCCCC1	none
CCOC(=O)c1cnc(N2CCOCC2)nc1N	none
CCOc1cc(CNC23CC4CC(CC(C4)C2)C3)ccc1OCc1cccs1	none (no result: PD-1 reversal)
N#Cc1c(-c2ccccc2Cl)c(C#N)c2nc3ccccc3n2c1N	none (no result: PD-1 reversal)
COCCOC(=O)N1C(=O)[C@@]2(c3ccccc31)[C@H](c1ccc(OCCO)cc1)N1[C@H](c3ccccc3)[C@H](c3ccccc3)OC(=O)[C@H]1[C@@H]2C(=O)NC[C@H](O)c1ccccc1	ROS inducer 189 (no result: PD-1 reversal)
C[C@@H]1CCCCO[C@@H](CN(C)S(=O)(=O)c2ccc(Cl)cc2)[C@@H](C)CN([C@H](C)CO)C(=O)c2cc(NC(=O)c3ccccc3)ccc2O1	ROS inducer 133
CCN(CC)c1ccc(-c2cc(C(=O)O)c3c(ccc4ccccc43)n2)cc1	ROS inducer 440 (no result: PD-1 reversal)
CC1(C)Cc2nc(-c3ccccc3)nc(SCC(=O)Nc3ccc(Br)cc3)c2CO1	ROS inducer 113
O=C(CCCCCCC(=O)Nc1ccccc1O)N=NC=C1C=CN(O)C=C1	none (no result: PD-1 reversal)
CCC(C)OC(=O)C(C)Oc1ccc2c3c(c(=O)oc2c1)CCC3 (centres undefined)	none (no result: PD-1 reversal)
O=C(COc1ccc(Cl)cc1CO)Nc1ccccc1F	none
Cc1c(NC(=O)CN(c2cc(Cl)c(Cl)cc2Cl)S(C)(=O)=O)cccc1[N+](=O)[O-]	none
C=CCNC(=O)[C@H]1[C@@H]2C(=O)O[C@@H](c3ccccc3)[C@@H](c3ccccc3)N2[C@@H](c2ccccc2OCCO)[C@]12C(=O)Nc1ccc(C#CCCO)cc12	none (no result: PD-1 reversal)
COc1cc2c(cc1OC)CN(C(=O)[C@H]1[C@@H]3C(=O)O[C@@H](c4ccccc4)[C@@H](c4ccccc4)N3[C@@H](c3ccccc3OCCO)[C@]13C(=O)Nc1ccc(C#CCCO)cc13)CC2	ROS inducer 120 (no result: PD-1 reversal)
COc1ccc(OC)c2c1CC(C)(C)n1c(-c3ccc(Cl)cc3)nnc1-2	none (no result: PD-1 reversal)
CCOC(=O)c1sc(NC(=O)C(C)(C)Oc2ccc(Cl)cc2)c(C#N)c1C	none
C[C@@H]1CN([C@@H](C)CO)C(=O)Cc2cc(NC(=O)NC3CCCCC3)ccc2O[C@@H]1CN(C)Cc1ccc(-c2ccccc2)cc1	none
CC(=O)Oc1ccc2cc(-c3nc4c(s3)CCc3ccccc3-4)c(=O)oc2c1	ROS inducer 129 (no result: PD-1 reversal)
COc1ccc(-c2oc3c(OC)c(OC)c(OC)c(O)c3c(=O)c2OC)cc1OC	ROS inducer 102
C1=Cc2nonc2C2C=C(c3ccccc3)N=C12 (centres undefined)	none
C[C@H](CO)N1C[C@H](C)[C@H](CN(C)Cc2ccc(Oc3ccccc3)cc2)Oc2ccc(NC(=O)Cc3cn(C)c4ccccc34)cc2CC1=O	none
c1ccc2sc(NC3=NCN(C4CCCCCC4)CN3)nc2c1	ROS inducer 100
C[C@@H]1CN([C@H](C)CO)C(=O)Cc2cc(NC(=O)CCN3CCOCC3)ccc2O[C@@H]1CN(C)C	ROS inducer 126
COC(=O)c1sccc1N1C(=O)Nc2ccccc2N1O	none (no result: PD-1 reversal)
CC1CCCCN1S(=O)(=O)c1ccc(Cl)cc1 (centres undefined)	none (no result: PD-1 reversal)
CC(C)NC(=O)Nc1ccc2c(c1)CC(=O)N([C@@H](C)CO)C[C@H](C)[C@H](CN(C)Cc1ccncc1)O2	none
CCc1ccc2c(c1)=C(c1[nH]c(=S)[nH]c1O)C(=O)N=2	ROS inducer 124
COc1ccc(CN(C)C[C@H]2Oc3ccc(NC(=O)CCN4CCOCC4)cc3CC(=O)N([C@@H](C)CO)C[C@@H]2C)cc1	none (no result: PD-1 reversal)
C[C@@H]1CN([C@H](C)CO)C(=O)Cc2cc(NC(=O)NC3CCCCC3)ccc2O[C@@H]1CN(C)Cc1ccc(-c2ccccc2)cc1	ROS inducer 98
